Source: PubChem BioAssay (Columbia University Molecular Screening Center)
Shown is part of a subset that was picked to be rich in hits.
VCAM1 TNFa pot: potentiators of TNFa-induced VCAM1 expression, primary screen, imaging, HUVEC, TNFa stimulus, immunofluorescence | HUVEC TNFa-stimulated VCAM-1 immunofluorescence, high-content imaging; scaled per plate to unstimulated/TNFa-only wells | 93,000 tested, 0.19% active | activation, % at 2 µM;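 active = activation above the screen mean plus 3 SD, with well images confirming the hit on visual review, cut at about 28% in these data, passing the limit was not always enough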;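 note: signal is the number of cytoplasmic VCAM-1 stained grains per positive cell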
VCAM1 pot confirm: potentiators of TNFa-induced VCAM1 expression, confirmation, imaging, HUVEC, triplicate retest; HUVEC TNFa-stimulated VCAM-1 immunofluorescence imaging; AID 1034, 2008; 230 tested, under 10 active; activation, % at 2 µM; shares compounds with VCAM1 TNFa pot;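 active = activation above 30% in triplicate retests at 2 µM, then confirmed by visual review of the well images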
A number is an active result.

What do the screens show for `O=[N+]([O-])c1ccc2nc(-c3ccccc3)n(OCc3ccc(Cl)cc3)c2c1`?
VCAM1 TNFa pot: inactive

What do the screens show for `COc1cccc(C2=NOC(C(=O)Nc3ccccc3SC)C2)c1` (centres undefined)?
VCAM1 TNFa pot: inactive

What do the screens show for `COc1cccc(N2CCN(c3ncnc4c3[nH]c3ccc(F)cc34)CC2C)c1` (centres undefined)?
VCAM1 TNFa pot: inactive

Results for COc1ccccc1C(=O)N/C(=C/c1ccc(Br)cc1)C(=O)NCC(=O)O ?
VCAM1 TNFa pot: inactive

How did COc1cc(OC)c(C(=O)Nc2ccc(S(=O)(=O)Nc3ncccn3)cc2)cc1OC do in these assays?
VCAM1 TNFa pot: inactive

How did CCn1c(SCC(=O)N2CCN(c3ccccc3)CC2)nnc1-c1c[nH]c2ccccc12 do in these assays?
VCAM1 TNFa pot: inactive

How did CCCNC(=O)CCC(NS(=O)(=O)c1ccc(C)cc1)C(=O)NCCC (centres undefined) do in these assays?
VCAM1 TNFa pot: 73; VCAM1 pot confirm: inactive

What do the screens show for `CCC(=O)Nc1sc2c(c1C(N)=O)CCC2`?
VCAM1 TNFa pot: 113.9; VCAM1 pot confirm: inactive

Results for Cn1c(=O)[nH]c2sc3c(c2c1=O)CC(C)(C)OC3 ?
VCAM1 TNFa pot: inactive

What do the screens show for `Cc1oc(C(=O)O)cc1CSCc1cc(C(=O)O)c(C)o1`?
VCAM1 TNFa pot: inactive

Results for O=C(CN(Cc1ccc(F)cc1)S(=O)(=O)c1ccccc1)N1CCCCC1 ?
VCAM1 TNFa pot: inactive

How did COc1ccc(OCCOC(=O)c2cccc(-n3cnnn3)c2)cc1 do in these assays?
VCAM1 TNFa pot: inactive

Results for C/C(NC(=O)c1cccs1)=C1\C(=O)C[C@@H]2[C@H]1C2(C)C ?
VCAM1 TNFa pot: inactive

Results for CCN1C(=O)/C(=C/C=C2/SCCN2C)SC1=S ?
VCAM1 TNFa pot: inactive

What do the screens show for `COc1cc(CN2CCC(C(=O)NC3CCCC3)CC2)ccc1O`?
VCAM1 TNFa pot: inactive

What do the screens show for `O=C(NCc1ccco1)c1cc2c(s1)CCCCC2`?
VCAM1 TNFa pot: inactive

What do the screens show for `COc1cccc2c(=O)n(CC(=O)Nc3ccccc3F)ccc12`?
VCAM1 TNFa pot: inactive

What do the screens show for `Cc1nn(-c2ccc(F)cc2)c(Cl)c1/C=C(\CCC(=O)O)c1nc2ccccc2s1`?
VCAM1 TNFa pot: inactive

What do the screens show for `CCCCCOP(=O)(OCCCCC)C1(NS(=O)(=O)c2ccccc2)C=CC(=O)c2ccccc21` (centres undefined)?
VCAM1 TNFa pot: inactive

What do the screens show for `O=C(Oc1ccc2ccc(OC(=O)N3CCOCC3)cc2c1)N1CCOCC1`?
VCAM1 TNFa pot: inactive

What do the screens show for `CCCCCOC(=O)Cn1c(SCC(=O)Nc2ccccc2)nc2c1c(=O)[nH]c(=O)n2C`?
VCAM1 TNFa pot: inactive

Results for CCOC(=O)c1cnn(-c2ccccc2)c1-n1cccc1C(=O)C(=O)Nc1ccc(OC)cc1 ?
VCAM1 TNFa pot: inactive

What do the screens show for `NC(=O)c1c(NC(=O)Cc2cccs2)sc2c1CCC2`?
VCAM1 TNFa pot: inactive

Results for O=C(c1cnn2c1NC(c1ccco1)CC2C(F)(F)F)N1CCN(c2cccc(Cl)c2)CC1 (centres undefined) ?
VCAM1 TNFa pot: inactive

What do the screens show for `Cn1c(CN2CCOCC2)nnc1SCC(=O)NC1CCCCC1`?
VCAM1 TNFa pot: inconclusive; VCAM1 pot confirm: inactive

Results for Cc1ccc(N2CC(C(=O)Nc3ccccc3C(=O)NC3CCCCC3)CC2=O)cc1C (centres undefined) ?
VCAM1 TNFa pot: inactive

How did COc1ccccc1C(=O)Nc1ccc2c(c1)nc(CN1CCN(C(C)=O)CC1)n2C do in these assays?
VCAM1 TNFa pot: inactive

What do the screens show for `CCOC(=O)c1cnc2nc(COc3ccccc3)[nH]n2c1=O`?
VCAM1 TNFa pot: inactive

How did CC1N/C(=C\C(=O)c2ccccc2)N(O)C1(C)C (centres undefined) do in these assays?
VCAM1 TNFa pot: inactive

What do the screens show for `CC1CC1C(=O)OCC(=O)NC(=O)NCc1ccco1` (centres undefined)?
VCAM1 TNFa pot: inactive

Results for Cn1c(-c2ccc3c(c2)OCO3)cnc1NCc1ccccc1 ?
VCAM1 TNFa pot: 51; VCAM1 pot confirm: inactive

What do the screens show for `O=C(O)Cc1ccc(C(=O)c2cccs2)s1`?
VCAM1 TNFa pot: inactive

What do the screens show for `O=C(CN(C(=O)Cn1nnc(-c2cccs2)n1)c1ccc2c(c1)OCCO2)NC1CCCCC1`?
VCAM1 TNFa pot: 56; VCAM1 pot confirm: inactive

How did CCOC(=O)c1ccc(NC(=O)CC2SC(=NC)N(C)C2=O)cc1 (centres undefined) do in these assays?
VCAM1 TNFa pot: inactive

How did COc1ccc(Cl)cc1NC(=O)COc1cccc(-n2cnnn2)c1 do in these assays?
VCAM1 TNFa pot: inconclusive; VCAM1 pot confirm: inactive

Results for CC(=O)Oc1ccc2cc(-c3nc4ccccc4n3C)c(=O)oc2c1 ?
VCAM1 TNFa pot: 48.3; VCAM1 pot confirm: inactive

How did Cc1ccc(S(=O)(=O)NCC(c2cccnc2)N(C)C)cc1 (centres undefined) do in these assays?
VCAM1 TNFa pot: inactive

How did Nc1nnc(SCc2ccccc2F)n1-c1ccccc1 do in these assays?
VCAM1 TNFa pot: inactive

What do the screens show for `Cc1cccc(N2CCN(C(=O)NCc3ccc(Cl)cc3)CC2)c1`?
VCAM1 TNFa pot: inactive

What do the screens show for `C=CCn1c(SCc2ccccc2C#N)nnc1-c1ccccc1O`?
VCAM1 TNFa pot: inactive

What do the screens show for `CCn1c(SCC(=O)N2CCN(c3cccc(Cl)c3)CC2)nc2ccccc2c1=O`?
VCAM1 TNFa pot: inactive

How did COCCCn1c(-c2ccccc2)nc2ccccc2c1=O do in these assays?
VCAM1 TNFa pot: 30.8; VCAM1 pot confirm: inactive

What do the screens show for `O=C(Nc1ccc(N2CCN(C(=O)c3ccco3)CC2)c(Cl)c1)c1cc2ccccc2o1`?
VCAM1 TNFa pot: inconclusive; VCAM1 pot confirm: inactive

Results for O=C(NNC(=O)c1sccc1-n1cccc1)c1cccc(Cl)c1 ?
VCAM1 TNFa pot: inactive

How did CCN1CCN(S(=O)(=O)c2cc(OC)ccc2OC)CC1 do in these assays?
VCAM1 TNFa pot: 64; VCAM1 pot confirm: inactive

What do the screens show for `Cc1ccc(N2CC(C(=O)NCCc3ccc(S(N)(=O)=O)cc3)CC2=O)cc1` (centres undefined)?
VCAM1 TNFa pot: inactive

Results for CCN(CC)c1ccc(C2CC(=O)Nc3cc(OC)c(OC)cc32)cc1 (centres undefined) ?
VCAM1 TNFa pot: inactive

What do the screens show for `CN(C)NC1CCS(=O)(=O)C1` (centres undefined)?
VCAM1 TNFa pot: inactive

What do the screens show for `Cc1ccc2c(c1)-c1ccccc1S(=O)(=O)N2`?
VCAM1 TNFa pot: 32; VCAM1 pot confirm: inactive

How did COc1ccc(CN2CCN(S(=O)(=O)c3ccccc3)CC2)c(OC)c1 do in these assays?
VCAM1 TNFa pot: inactive

What do the screens show for `O=S(=O)(Nc1ccc(-n2cccc2)cc1)c1ccccc1`?
VCAM1 TNFa pot: inactive

Results for Cc1oc(C(=O)O)cc1COc1ccc2c3c(c(=O)oc2c1)CCC3 ?
VCAM1 TNFa pot: inactive

What do the screens show for `CCOCCCNC(=O)CCSc1ccc(C)cc1`?
VCAM1 TNFa pot: inactive

Results for CC(C)(C)c1nn(-c2ccccc2)c2[nH]c(=O)c(CNCc3ccc4c(c3)OCO4)cc12 ?
VCAM1 TNFa pot: inactive

What do the screens show for `CCCCN(CCCNC(=O)c1c(C)cc(=O)oc1C)c1ccccc1`?
VCAM1 TNFa pot: 39.5; VCAM1 pot confirm: inactive

Results for O=C(c1ccccc1)c1cc[n+]([O-])cc1 ?
VCAM1 TNFa pot: 62.5; VCAM1 pot confirm: inactive

Results for COc1ccc(-c2cc(C(=O)Nc3cc(C)n(Cc4ccc(Cl)cc4)n3)no2)cc1OC ?
VCAM1 TNFa pot: inactive
